Here are results for 26 compounds from the supplement of paper PMC8047044.

Values joined by “and” are separate entries in the source; they are usually repeats but may differ in a detail not shown here. Identical values can stand only once. Counter-ions that a name gives are not always drawn.

The experiment relates to Neuro-2a. Description: neurite formation score, plate-normalized to DMSO control mean 5.04 (score (0-8 scale)); higher = more or longer neurites. Conditions: 0.1 µM. Here is the method:
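Neuro-2a mouse neuroblastoma cells in PLL-coated 96-well plates were pre-treated for 1 h in DMEM(+) with each kinase inhibitor at 0.1 µM, then switched to serum-free DMEM(-) with inhibitor to induce neurite outgrowth and fixed about 2-3 h later. Three blinded observers scored neurite formation from 0 (no neurites) to 8 (long neurites on almost all cells).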
Compound `CC(=O)Nc1cccc(-n2c(=O)n(C3CC3)c(=O)c3c(Nc4ccc(I)cc4F)n(C)c(=O)c(C)c32)c1` [Trametinib DMSO solvate] returned a neurite formation score of 4.92.
With `CN1CC[C@H](c2c(O)cc(O)c3c(=O)cc(-c4ccccc4Cl)oc23)[C@H](O)C1` [Flavopiridol hydrochloride], the neurite formation score came out at 3.76.
Consider `C=CC(=O)Nc1cccc(Nc2nc(Nc3ccc(NC4CN(CCF)C4)cc3OC)ncc2C(F)(F)F)c1`, for which the neurite formation score was 4.08.
The figure for `C=CC(=O)N1CCC[C@@H](n2nc(-c3ccc(Oc4ccccc4)cc3)c3c(N)ncnc32)C1` is 4.38.
With `COc1cc(Nc2nc3ccccc3nc2NS(=O)(=O)c2ccc(NC(=O)c3ccc(C)c(OC)c3)cc2)cc(OC)c1`, the neurite formation score worked out at 4.21.
The figure for `CNC(=O)c1ccccc1Nc1cc(Nc2ccc(N3CCOCC3)cc2OC)ncc1C(F)(F)F` is 5.58; for `CCC(=O)Nc1cccc(Oc2nc(Nc3ccc(N4CCN(C)CC4)cc3OC)ncc2Cl)c1` it is 4.25; for `Cc1csc(-c2nnc(Nc3ccc(Oc4ncccc4-c4ccnc(N)n4)cc3)c3ccccc23)c1` it is 4.58.
For `CN1CCN(S(=O)(=O)c2ccc(-c3cnc(N)c(C(=O)Nc4cccnc4)n3)cc2)CC1`, the neurite formation score worked out at 4.75.
The figure for `CN(C)CCCn1cc(C2=C(c3c[nH]c4ccccc34)C(=O)NC2=O)c2ccccc21` is 5.54; for `Cc1ccc(-c2csc3ncnc(SCCC(=O)O)c23)cc1` it is 4.58; for `CS(=O)(=O)c1cccc(CNc2nc(Nc3ccc4c(c3)CCC(=O)N4)ncc2C(F)(F)F)c1` it is 5.09.
The figure for `CN1CCN(Cc2ccc(-c3cnc4[nH]cc(-c5ccc6[nH]ccc6c5)c4c3)cc2)CC1` is 4.42.
The figure for `O=C1c2ccc(Nc3ccc(F)cc3F)cc2CCc2ccc(OC[C@H](O)CO)cc21` [Skepinone-L] is 5.25.
`N#Cc1cccc(-c2c[nH]c3ncnc(N4CCOCC4)c23)c1` returned a neurite formation score of 4.75.
The figure for `COc1ccc2c(OCc3nnc4ccc(-c5ccccc5)nn34)ccnc2c1` is 5.75.
`O=C(NOC[C@H](O)CO)c1ccc(F)c(F)c1Nc1ccc(I)cc1F`: the neurite formation score stood at 4.71.
The figure for `C[C@@H](Oc1cc(-c2cnn(C3CCNCC3)c2)cnc1N)c1c(Cl)ccc(F)c1Cl` [(R)-Crizotinib] is 4.71; for `Cn1cc(C2=C(c3ccc(Cl)cc3Cl)C(=O)NC2=O)c2ccccc21` it is 4.76; for `COc1cc2nccc(Oc3ccc(NC(=O)Nc4ccc(F)cc4F)c(F)c3)c2cc1OC` it is 4.38.
For `COc1ccc(-c2ccc3ncc4c(c3c2)n(-c2ccc(N3CCNCC3)c(C(F)(F)F)c2)c(=O)n4C)cn1` the value was 4.92.
Consider `C[C@@H]1CCN(C(=O)CC#N)C[C@@H]1N(C)c1ncnc2[nH]ccc12`, for which the neurite formation score is 3.92 and 5.58.
`Cc1nc2c(-c3cnc(N)nc3)nc(N3CCOCC3)nc2n1C(C)C` showed a neurite formation score of 4.25.
The figure for `FC(F)(F)c1ccc(CNc2ccc(Cc3c[nH]c4ncc(Cl)cc34)cn2)cn1` [Pexidartinib (PLX3397)] is 5.42; for `CCOc1cc(C(=O)N2CCC(N3CCN(C)CC3)CC2)ccc1Nc1ncc2c(n1)N(C1CCCC1)c1ccccc1C(=O)N2C` it is 4.25.
For `CC(C)(C)c1cc(NC(=O)Nc2ccc(-c3cn4c(n3)sc3cc(OCCN5CCOCC5)ccc34)cc2)no1` [Quizartinib (AC220)] the value was 5.21.
